Assay results from PubChem BioAssay AID1159580 (chemical genetic matrix, 2015).
Where “and” joins values, the source holds several entries; their conditions need not be identical. Equal entries are not always repeated. Hit rate of the full screen: of about 5,500 compounds, about 2,000 (36%) were called active. Roughly 18% stayed inconclusive and do not appear here. Rule as the data show it: active = normalized growth mostly below about 0.91 (no sharp cut-off); inconclusive = no clear call, values can overlap the other calls; inactive = mostly above about 0.92. This is one part of the list.

Test: chemical genetic growth profiling, strain panel (AID 1159580);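 also: tested at 20 µM; growth read once vehicle control cultures reached saturation at 30 °C; 1 = growth at the plate median or of vehicle wells; lower values mean less growth of the strain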
Conditions: S. cerevisiae deletion strains, growth OD

Measured: normalized growth

Oc1c(Br)cc(Br)c2cccnc12
active: locus YAL013W, strain DEP1, active compounds read low 0.0586 | locus YAL021C, strain ccr4, active compounds read low 0.0663 | locus YAL026C, strain drs2, active compounds read low 0.0631 | locus YAL030W, strain snc1, active compounds read low 0.055 | locus YBL061C, strain skt5, active compounds read low 0.0586 | locus YBR009C, strain hhf1, active compounds read low 0.0623 | locus YBR021W, strain FUR4, active compounds read low 0.0949 | locus YBR023C, strain chs3, active compounds read low 0.0634 | locus YBR171W, strain sec66, active compounds read low 0.0756 | locus YBR229C, strain ROT2, active compounds read low 0.0506 | locus YBR231C, strain swc5, active compounds read low 0.0629 | locus YBR279W, strain paf1, active compounds read low 0.0612 | locus YCL011C, strain gbp2, active compounds read low 0.0575 | locus YCL016C, strain dcc1, active compounds read low 0.0701 | locus YCL029C, strain bik1, active compounds read low 0.07 | locus YCL061C, strain MRC1, active compounds read low 0.0647 | locus YCL069W, strain vba3, active compounds read low 0.0645 | locus YCR088W, strain abp1, active compounds read low 0.0595 | locus YDL005C, strain med2, active compounds read low 0.0726 | locus YDL035C, strain GPR1, active compounds read low 0.0512 | locus YDL040C, strain nat1, active compounds read low 0.0563 | locus YDL074C, strain BRE1, active compounds read low 0.0885 | locus YDL101C, strain DUN1, active compounds read low 0.0585 | locus YDL134C, strain PPH21, active compounds read low 0.0526 | locus YDL185W, strain tfp1, active compounds read low 0.0677 | locus YDL192W, strain arf1, active compounds read low 0.0671 | locus YDR001C, strain nth1, active compounds read low 0.0572 | locus YDR069C, strain doa4, active compounds read low 0.0693 | locus YDR101C, strain arx1, active compounds read low 0.0674 | locus YDR137W, strain rgp1, active compounds read low 0.107 | locus YDR150W, strain NUM1, active compounds read low 0.0621 | locus YDR159W, strain sac3, active compounds read low 0.0892 | locus YDR162C, strain NBP2, active compounds read low 0.0492 | locus YDR195W, strain ref2 0.126 | locus YDR297W, strain sur2, active compounds read low 0.0575 | locus YDR318W, strain mcm21, active compounds read low 0.071 | locus YDR334W, strain swr1, active compounds read low 0.0608 | locus YDR335W, strain msn5, active compounds read low 0.0583 | locus YDR388W, active compounds read low 0.0637 | locus YDR392W, strain spt3, active compounds read low 0.0808 | locus YDR502C, strain sam2, active compounds read low 0.0753 | locus YEL003W, strain gim4, active compounds read low 0.0546 | locus YEL037C, strain rad23, active compounds read low 0.0573 | locus YEL061C, strain CIN8 (second series), active compounds read low 0.145 | locus YEL061C, strain CIN8, active compounds read low 0.05 | locus YER015W, strain faa2, active compounds read low 0.0595 | locus YER016W, strain bim1, active compounds read low 0.0608 | locus YER110C, active compounds read low 0.0879 | locus YER111C, strain swi4, active compounds read low 0.0694 | locus YER155C, strain BEM2 (second series), active compounds read low 0.0894 | locus YER155C, strain BEM2, active compounds read low 0.0691 | locus YER167W, strain BCK2, active compounds read low 0.0561 | locus YFR010W, strain ubp6, active compounds read low 0.0731 | locus YGL078C, strain dbp3, active compounds read low 0.0674 | locus YGL086W, strain mad1, active compounds read low 0.0628 | locus YGL167C, strain pmr1, active compounds read low 0.079 | locus YGL173C, strain kem1, active compounds read low 0.0675 | locus YGL227W, strain vid30, active compounds read low 0.0683 | locus YGL240W, strain doc1, active compounds read low 0.0807 | locus YGL248W, strain PDE1, active compounds read low 0.0474 | locus YGL253W, strain hxk2, active compounds read low 0.0544 | locus YGR078C, strain PAC10, active compounds read low 0.0525 | locus YGR135W, strain pre9, active compounds read low 0.0723 | locus YGR229C, strain SMI1, active compounds read low 0.0593 | locus YGR252W, strain gcn5, active compounds read low 0.146 | locus YHR013C, strain ard1, active compounds read low 0.115 | locus YHR027C, strain rpn1, active compounds read low 0.0627 | locus YHR030C, strain SLT2, active compounds read low 0.0528 and 0.107 | locus YHR079C, strain IRE1 (second series), active compounds read low 0.0637 | locus YHR079C, strain IRE1, active compounds read low 0.113 | locus YHR094C, strain hxt1, active compounds read low 0.0678 | locus YHR129C, strain ARP1, active compounds read low 0.059 | locus YHR142W, strain chs7, active compounds read low 0.0809 | locus YHR200W, strain rpn10, active compounds read low 0.0663 | locus YIL066C, strain RNR3, active compounds read low 0.051 | locus YIL073C, strain SPO22, active compounds read low 0.15 | locus YIL125W, strain kgd1, active compounds read low 0.0707 | locus YIR030C, strain dcg1, active compounds read low 0.0676 | locus YJL092W, strain hpr5, active compounds read low 0.0584 | locus YJL095W, strain BCK1 (second series), active compounds read low 0.0568 | locus YJL095W, strain BCK1, active compounds read low 0.0606 and 0.106 | locus YJL115W, strain asf1, active compounds read low 0.072 | locus YJL129C, strain trk1, active compounds read low 0.0904 | locus YJL134W, strain LCB3, active compounds read low 0.0513 | locus YJL154C, strain vps35, active compounds read low 0.0576 | locus YJL164C, strain tpk1, active compounds read low 0.0622 | locus YJL166W, strain qcr8, active compounds read low 0.0631 | locus YJL168C, strain set2, active compounds read low 0.0664 | locus YJL187C, strain SWE1 (second series), active compounds read low 0.0507 | locus YJR043C, strain POL32, active compounds read low 0.0636 | locus YJR066W, strain TOR1, active compounds read low -4.7e-05
